# Measurements: PubChem BioAssay (NCATS)
# Results filed as inconclusive are left out. A call without a number means that no potency is given here. Calls of active or inactive are those of the source. Unless noted, calls come from the whole dose curve; as a rule, active = well fitted curve in the direction sought with a large enough effect; inconclusive = small, poorly fitted or top-dose-only effect, or another doubt; inactive = no such curve, though single readings can be large; an effect the other way counts as inactive or inconclusive.
# Tests used:
# [1] = Cellular Toxicity (caspase-3) Renal Proximal Tubule (AID 667);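 note: cells exposed to compound for 16 hours at 37 °C before detection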
# Summary of the method: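 Primary rat proximal tubule cells, 1000/well, 5 h plating at 37 °C, then compound 16 h at 37 °C. Caspase-Glo 3/7 reagent, 1 h RT, luminescence. Normalized to DMSO (basal) and 10 uM staurosporine (100%); Hill-fit AC50.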
# [2] = MultiTox-Fluor Cytotoxicity Assay - LYMP1-001 - Dead Cells (AID 946); note: potency is the fitted concentration of half-maximal effect
# Summary of the method: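 AC50 from Hill fit of concentration-response; data normalized to DMSO (basal) and 15 uM tetraoctylammonium bromide (100%). LYMP1-001 lymphoblastoid cells, 2500/well, 16 hr compound at 37 C; dead-cell protease fluorescence, Ex/Em 485/520.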
# [3] = biological target: Cytochrome P450 3A4 (Homo sapiens) (UniProt P08684); test: qHTS Assay for Inhibitors and Substrates of Cytochrome P450 3A4 (AID 884); note: nearly all actives have a fitted effect of over 50% in size; note: potency is the fitted concentration of half-maximal effect
# Chain of Cytochrome P450 3A4 (Homo sapiens) (P08684 whole entry, looked up): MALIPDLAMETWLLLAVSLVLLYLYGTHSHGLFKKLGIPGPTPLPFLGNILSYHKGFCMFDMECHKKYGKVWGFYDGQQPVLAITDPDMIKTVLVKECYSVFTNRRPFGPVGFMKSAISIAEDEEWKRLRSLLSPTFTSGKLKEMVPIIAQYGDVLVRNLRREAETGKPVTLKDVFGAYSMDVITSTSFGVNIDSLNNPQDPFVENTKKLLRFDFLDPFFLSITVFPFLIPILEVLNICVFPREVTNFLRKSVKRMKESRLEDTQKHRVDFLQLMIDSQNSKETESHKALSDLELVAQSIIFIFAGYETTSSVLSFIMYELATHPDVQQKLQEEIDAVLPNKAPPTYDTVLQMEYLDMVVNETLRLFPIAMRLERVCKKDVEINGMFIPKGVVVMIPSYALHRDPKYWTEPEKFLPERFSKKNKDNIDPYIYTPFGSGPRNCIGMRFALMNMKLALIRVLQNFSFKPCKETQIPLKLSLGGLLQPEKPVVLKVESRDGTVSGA
# Summary of the method: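 20 nM human CYP3A4 with 25 uM Luciferin-PPXE (at KM) in 200 mM KPO4, preincubated 10 min with compound; NADPH regeneration started a 60 min RT reaction. Luciferin detected by luminescence, normalized to 57 uM ketoconazole as full inhibition.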
# [4] = Cell Viability - LYMP2-001 (AID 921); note: series mostly up to about 92 µM; nearly all actives have a fitted effect of over 70% in size
# Summary of the method: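 Human lymphoblastoid cells (Coriell), 2500 per well, were preincubated 5 hr at 37 C, then exposed to compounds in complete medium for 24 hr at 37 C. Cellular ATP was read by CellTiter-Glo luminescence; AC50 from Hill fits of concentration-response data.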
# [5] = MultiTox-Fluor Cytotoxicity Assay - LYMP1-001 - Live Cells (AID 947)
# [6] = Cell Viability - LYMP1-002 - Assay at 16 hr (AID 948)
# Summary of the method: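 Human lymphoblastoid cells (LYMP1-002), 2500/well, were preincubated 5 hr at 37 C, then exposed to compounds for 16 hr at 37 C in complete medium. Cellular ATP was read by CellTiter-Glo luminescence after 30 min at room temperature; AC50 from Hill fits.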
# [7] = MultiTox-Fluor Cytotoxicity Assay - LYMP1-002 - Live Cells (AID 955)
# Summary of the method: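 Human lymphoblastoid LYMP1-002 cells, 2500/well in complete medium, rested 5 hr at 37 C, then exposed to compounds for 16 hr at 37 C. Live-cell protease cleavage of GF-AFC read by fluorescence (Ex/Em 405/510) after 60 min at room temperature; AC50 from Hill fits.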
# [8] = biological target: Guanine nucleotide-binding protein G(i) subunit alpha-1 (Homo sapiens) (UniProt P63096); test: qHTS Assay for Inhibitors of RGS12 GoLoco Motif Activity (Green Fluorophore) (AID 879);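 note: negative values mean loss of peptide binding seen as reduced polarization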
# Chain of Guanine nucleotide-binding protein G(i) subunit alpha-1 (Homo sapiens) (P63096 whole entry, looked up): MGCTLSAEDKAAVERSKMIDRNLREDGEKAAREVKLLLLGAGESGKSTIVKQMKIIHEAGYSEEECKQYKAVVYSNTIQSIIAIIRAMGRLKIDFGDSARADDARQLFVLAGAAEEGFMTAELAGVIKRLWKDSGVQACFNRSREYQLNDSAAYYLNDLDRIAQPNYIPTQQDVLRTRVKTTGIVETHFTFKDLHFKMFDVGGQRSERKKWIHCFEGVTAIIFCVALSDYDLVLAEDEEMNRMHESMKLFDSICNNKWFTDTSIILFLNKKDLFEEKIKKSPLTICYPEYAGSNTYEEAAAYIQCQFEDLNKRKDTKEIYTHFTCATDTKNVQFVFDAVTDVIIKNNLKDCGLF
# Summary of the method: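 Fluorescence polarization assay: 50 nM Gαi1 with 10 nM FITC-labeled RGS12 GoLoco peptide in 10 mM Tris pH 7.5, 150 mM NaCl, 0.1 mM GDP, 0.05% NP40, 10 min at room temperature with compound.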
# [9] = biological target: Pyruvate kinase (Leishmania mexicana) (UniProt Q27686); test: qHTS Validation Assay for Inhibitors of Leishmania Mexicana Pyruvate Kinase (AID 945)
# Chain of Pyruvate kinase (Leishmania mexicana) (Q27686 2-499 E452W): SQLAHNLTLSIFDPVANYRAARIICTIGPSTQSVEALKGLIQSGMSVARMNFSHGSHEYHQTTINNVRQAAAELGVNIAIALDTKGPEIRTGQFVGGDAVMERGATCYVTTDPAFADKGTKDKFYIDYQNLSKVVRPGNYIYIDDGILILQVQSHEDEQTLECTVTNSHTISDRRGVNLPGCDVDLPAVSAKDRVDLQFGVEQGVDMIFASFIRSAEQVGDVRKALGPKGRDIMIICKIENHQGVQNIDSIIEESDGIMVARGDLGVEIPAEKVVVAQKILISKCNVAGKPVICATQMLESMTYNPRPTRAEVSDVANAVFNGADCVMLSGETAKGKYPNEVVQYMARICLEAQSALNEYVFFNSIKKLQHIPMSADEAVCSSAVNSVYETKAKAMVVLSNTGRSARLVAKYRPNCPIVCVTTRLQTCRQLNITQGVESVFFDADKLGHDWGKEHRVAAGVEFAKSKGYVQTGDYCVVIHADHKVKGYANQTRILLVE
# Summary of the method: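 An endpoint luciferase assay: 0.2 nM LmPYK E451W turns over 0.5 mM PEP with 0.1 mM ADP for 1 h at room temperature, pH 7.2, before PKLight addition. Values are normalized to DMSO-only wells.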
# [10] = biological target: Pyruvate kinase PKM (Homo sapiens) (UniProt P14618); test: qHTS Assay for Activators of Human Muscle Pyruvate Kinase (AID 954; active = well fitted curve in the direction sought with a large enough effect, not every such curve was filed as active)
# Chain of Pyruvate kinase PKM (Homo sapiens) (P14618 whole entry, looked up): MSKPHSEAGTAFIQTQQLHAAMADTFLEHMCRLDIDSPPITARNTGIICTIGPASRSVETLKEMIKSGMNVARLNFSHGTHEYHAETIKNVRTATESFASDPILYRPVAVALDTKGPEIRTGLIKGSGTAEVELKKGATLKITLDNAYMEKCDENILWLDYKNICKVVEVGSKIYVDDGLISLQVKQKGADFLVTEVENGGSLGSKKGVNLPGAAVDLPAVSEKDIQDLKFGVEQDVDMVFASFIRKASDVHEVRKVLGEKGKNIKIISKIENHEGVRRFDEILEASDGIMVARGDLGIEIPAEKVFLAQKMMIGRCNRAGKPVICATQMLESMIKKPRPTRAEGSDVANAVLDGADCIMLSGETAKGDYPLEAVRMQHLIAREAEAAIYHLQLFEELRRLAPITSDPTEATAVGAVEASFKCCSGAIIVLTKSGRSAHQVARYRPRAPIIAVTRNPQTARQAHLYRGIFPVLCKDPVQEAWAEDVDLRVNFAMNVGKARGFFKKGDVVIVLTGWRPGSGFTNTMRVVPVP
# Summary of the method: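 Luminescence from a luciferase ATP-detection/stop reagent reported PKM2 activity. Reactions contained 0.1 nM purified human enzyme, 0.5 mM PEP, 0.1 mM ADP and 7 mM MgCl2 at pH 7.2, run 1 h at RT.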
# [11] = biological target: Cytochrome P450 3A4 (Homo sapiens) (UniProt P08684); test: qHTS Assay for Activators of Cytochrome P450 3A4 (AID 885); note: nearly all actives have a fitted effect of over 65% in size
# Summary of the method: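 20nM CYP3A4 + 25uM Luciferin-PPXE (=KM), 200mM KPO4; cpd 10 min RT; NADPH regen, 60 min RT; stop w/ detection buffer, 20 min; luminescence. Normalized to 57 uM ketoconazole.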
# [12] = Confirmation and Secondary Assay for Modulators of Hemoglobin Beta Chain Splicing at IVS2 654 locus (AID 910);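 note: HeLa cells stably carrying EGFP split by mutant beta-globin IVS2-654 intron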
# Summary of the method: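 HeLa cells stably expressing EGFP interrupted by β-globin IVS2-654 intron, seeded overnight in Opti-MEM/2% FCS, then treated 2 days at 37 °C. Restored splicing read as total peak GFP intensity per well by laser scanning cytometry (488 nm excitation, 500–520 nm emission); 500 nM antisense PNA as control.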
# [13] = Confirmation and Secondary Assay for Modulators of Hemoglobin Beta Chain Splicing at IVS2 705 locus (AID 930);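 note: HeLa cells stably expressing the EGFP-705 splicing reporter; GFP fluorescence per well restored by corrected splicing of the IVS2-705 intron in EGFP; series mostly up to about 46 µM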
# Summary of the method: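 Per-well GFP, captured at 1 x 8 µm resolution with 488 nm excitation, served as the read-out for HeLa EGFP-705 cells incubated 2 days with test compound versus DMSO.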
# [14] = qHTS Assay for Identification of Small Molecule Agonists for Hypoxia Response Element Signaling Pathway (AID 914; active = well fitted activation curve with a large enough effect in the signal ratio, with a control signal flat, not every such curve was filed as active; the % refers to the signal ratio); details: ME-180 (cervical carcinoma) HRE-bla reporter, beta-lactamase ratio, CoCl2, 17 h; stronger effect = higher value
# Summary of the method: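 In Opti-MEM containing 0.5% dialyzed FBS and 10 mM HEPES, ME-180 HRE-bla cells received a compound titration and EC50 CoCl2. They were incubated 17 hours, then CCF4-loaded 2.5 hours at room temperature before ratio reading.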
# [15] = biological target: Cytochrome P450 2D6 (Homo sapiens) (UniProt P10635); test: qHTS Assay for Inhibitors and Substrates of Cytochrome P450 2D6 (AID 891); note: potency is the fitted concentration of half-maximal effect; nearly all actives have a fitted effect of over 60% in size
# Chain of Cytochrome P450 2D6 (Homo sapiens) (P10635 whole entry, looked up): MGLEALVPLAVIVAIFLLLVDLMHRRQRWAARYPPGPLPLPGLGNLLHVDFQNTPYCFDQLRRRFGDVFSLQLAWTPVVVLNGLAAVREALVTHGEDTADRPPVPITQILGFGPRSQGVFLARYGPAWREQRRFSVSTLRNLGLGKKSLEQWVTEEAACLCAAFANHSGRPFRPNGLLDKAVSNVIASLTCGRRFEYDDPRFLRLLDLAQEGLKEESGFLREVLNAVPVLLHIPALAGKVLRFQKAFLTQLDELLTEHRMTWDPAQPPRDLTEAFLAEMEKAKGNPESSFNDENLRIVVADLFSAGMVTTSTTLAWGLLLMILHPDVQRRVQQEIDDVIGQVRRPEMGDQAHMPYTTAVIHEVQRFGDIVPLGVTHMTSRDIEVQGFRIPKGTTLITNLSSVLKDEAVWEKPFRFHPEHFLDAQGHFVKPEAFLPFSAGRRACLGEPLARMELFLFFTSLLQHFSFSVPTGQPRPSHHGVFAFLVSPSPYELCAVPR
# Summary of the method: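 Human CYP2D6 (5 nM) with 30 uM Luciferin-ME EGE (at Km) in 100 mM KPO4, compound preincubated 10 min, then NADPH regeneration system for 60 min at room temperature. Luciferin read by luminescence; normalized to 1.43 uM quinidine.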
smiles,measurement,setting,value
CC(C)(C)NC(=O)[C@@H]1C[C@@H]2CCCC[C@@H]2CN1C[C@@H](O)[C@H](Cc1ccccc1)NC(=O)[C@H](CC(N)=O)NC(=O)c1ccc2ccccc2n1,outcome,[1],inactive
same,Potency,[2],50.1 µM (active)
Cc1ccccc1,outcome,[1],inactive
same,Potency,[3],inactive
same,Potency,[4],inactive
same,Potency,[2],inactive
same,outcome,[5],inactive
same,outcome,[6],inactive
same,outcome,[7],inactive
CC(C)=O,outcome,[1],inactive
same,Potency,[4],inactive
same,Potency,[2],inactive
same,outcome,[5],inactive
same,outcome,[6],inactive
same,outcome,[7],inactive
Nc1ccn([C@H]2CS[C@@H](CO)O2)c(=O)n1,outcome,[1],inactive
same,Potency,[3],inactive
same,Potency,[4],inactive
same,Potency,[2],inactive
same,outcome,[5],inactive
same,outcome,[6],inactive
same,outcome,[7],inactive
CCCCCCCC(=O)O,outcome,[1],inactive
same,Potency,[3],inactive
same,Potency,[4],inactive
same,Potency,[2],inactive
same,outcome,[5],inactive
same,outcome,[6],inactive
same,outcome,[7],inactive
CC[N+](C)(C)Cc1ccccc1Br,outcome,[8],inactive
same,outcome,[9],inactive
same,outcome,[10],inactive
CC1=C2[C@@H]([C@H](C)CC[C@H]2/C=C(\C)C(=O)O)[C@H](O)C1,outcome,[1],inactive
same,Potency,[3],inactive
same,Potency,[4],inactive
same,Potency,[2],inactive
same,outcome,[5],inactive
same,outcome,[6],inactive
same,outcome,[7],inactive
CC1=C(/C=C/C(C)=C/C=C/C(C)=C/CO)C(C)(C)CCC1,outcome,[1],inactive
same,outcome,[11],inactive
same,outcome,[12],inactive
same,outcome,[13],inactive
same,outcome,[6],inactive
same,outcome,[7],inactive
CC(Cc1ccc(O)c(O)c1)C(C)Cc1ccc(O)c(O)c1 (stereo unspecified),Potency,[3],12.6 µM (active)
same,outcome,[11],inactive
O=C(O)CN(CCN(CC(=O)O)CC(=O)O)CC(=O)O,Potency,[3],inactive
same,outcome,[12],inactive
same,outcome,[13],inactive
OCc1ccccc1O[C@@H]1O[C@H](CO)[C@@H](O)[C@H](O)[C@H]1O,Potency,[3],inactive
Cc1onc(-c2ccccc2)c1C(=O)N[C@@H]1C(=O)N2[C@@H]1SC(C)(C)[C@@H]2C(=O)O,activation,[14],-2.15% (inactive)
C=CCSSSCC=C,outcome,[11],inactive
same,outcome,[12],inactive
same,outcome,[13],inactive
Oc1cc(O)c2c(c1)OC(c1ccc(O)c(O)c1)C(O)C2 (stereo unspecified),Potency,[3],inactive
same,outcome,[12],inactive
same,outcome,[13],inactive
Cc1c(C)c2c(c(C)c1O)CC[C@@](C)(CCC[C@H](C)CCC[C@H](C)CCCC(C)C)O2,Potency,[3],inactive
CN1Cc2c(N)cccc2C(c2ccccc2)C1 (stereo unspecified),outcome,[12],inactive
same,outcome,[13],inactive
CC(C(=O)O)c1ccc(N2Cc3ccccc3C2=O)cc1 (stereo unspecified),outcome,[11],inactive
same,outcome,[12],inactive
same,outcome,[13],inactive
CC1=C(/C=C/C(C)=C/C=C/C(C)=C/C=C/C=C(C)/C=C/C=C(C)/C=C/C2=C(C)CCCC2(C)C)C(C)(C)CCC1,Potency,[3],inactive
same,outcome,[12],inactive
same,outcome,[13],inactive
CCCC(=O)Nc1ncnc2c1ncn2C1OC2COP(=O)(O)OC2C1OC(=O)CCC (stereo unspecified),outcome,[12],inactive
same,outcome,[13],inactive
CN(C)CCCN1c2ccccc2C(C)(C)c2ccccc21,Potency,[15],3.98 µM (active)
NC(=O)c1ncn(C2OC(CO)C(O)C2O)n1 (stereo unspecified),outcome,[12],inactive
same,outcome,[13],inactive
Nc1c(Br)cc(Br)cc1CNC1CCC(O)CC1 (stereo unspecified),outcome,[12],inactive
same,outcome,[13],inactive
Cc1cn([C@H]2C[C@H](O)[C@@H](CO)O2)c(=O)[nH]c1=O,Potency,[3],inactive
CC1=C(/C=C/C(C)=C/C=C/C(C)=C/C=C/C=C(C)/C=C/C=C(C)/C=C/C2=C(C)C(=O)CCC2(C)C)C(C)(C)CCC1=O,Potency,[3],inactive
same,outcome,[12],inactive
same,outcome,[13],inactive
CC(C)N=c1cc2n(-c3ccc(Cl)cc3)c3ccccc3nc-2cc1Nc1ccc(Cl)cc1,Potency,[15],2.51 µM (active)
CCC(=O)NCCC1CCc2ccc3c(c21)CCO3 (stereo unspecified),outcome,[12],inactive
same,outcome,[13],inactive
O=c1ccn([C@@H]2O[C@H](CO)[C@@H](O)[C@H]2O)c(=O)[nH]1,Potency,[3],inactive
O=C1CSC2(CCN(CCCN3c4ccccc4Sc4ccc(Cl)cc43)CC2)N1,Potency,[15],0.631 µM (active)
C[C@@H]1CCC2[C@@H](C)[C@@H](O)O[C@@H]3O[C@@]4(C)CC[C@@H]1[C@@]23OO4 (stereo partly specified),outcome,[11],inactive
same,outcome,[12],inactive
same,outcome,[13],inactive
